From PubChem BioAssay (NCI)
This is part of a sample that, as a whole, favours compounds with a hit. Of some 83,000 tested, about 20% had one in any assay.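 Percent growth is the endpoint: 0 to 100 indicates growth inhibition (40 means 60% inhibition), 0 means no net growth, and negative values indicate cell death.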 The source made the active and inactive calls. Rule for the calls: active = growth percent below 10; inactive = the rest.

System: HL-60(TB) leukemia
Test: NCI-60 one-dose screen, 48 h (100 = growth as untreated, 0 = no growth, -100 = all killed)
Details: 10 µM unless noted

Row | SMILES | growth
1 | Cn1ccnc1C(=O)/C=C/c1ccc(NC(=O)c2ccc(F)cc2)cc1 | 11.8% (inactive)
2 | CC(C)C(=O)Nc1ccc(-c2nc(-c3cccc(O)c3)c(-c3ccnc(Br)c3)[nH]2)cc1 | -40.4% (active)
3 | Oc1[nH]c2ccc(Cl)cc2c1N=Nc1nc(N=Nc2c(O)[nH]c3ccc(Cl)cc23)nc(N2CCOCC2)n1 | 72.2% (inactive)
4 | O=S(=O)(NCCNc1nccc(-n2cnc3ccccc32)n1)c1ccc(Cl)cc1 | 113% (inactive)
5 | Cc1ccc(-c2cc(-c3cccc4ccccc34)n3c(n2)nc2ccccc23)cc1 | 7.27% (active)
6 | COc1ccc(CN2C(=O)/C(=C/c3nc(CO)cs3)SC2=S)cc1 | 58.9% (inactive)
7 | CC(C)=CCC[C@](C)(O)[C@H]1CC[C@]2(C)[C@@H]1CC[C@@H]1[C@@]3(C)CC[C@H](N)C(C)(C)[C@@H]3CC[C@]12C | -24.1% (active)
8 | COc1ccc(/C=C/C(=O)c2ccc(NC(=O)CSc3nnc(-c4ccc5nc(-c6ccc(Cl)cc6)[nH]c5c4)o3)cc2)cc1 | 78.6% (inactive)
9 | COc1ccc(-c2ccc3c4c(cccc24)C(=O)N(N2C(=O)c4cccc5cccc(c45)C2=O)C3=O)cc1 | 103% (inactive)
10 | N#Cc1c(-c2cccs2)cc(-c2cnccn2)nc1SCC(=O)Nc1ccc(Br)cc1 | 107% (inactive)
11 | NCCNC(=O)c1cccc(COc2ccccc2NC(=O)c2cc(Cl)c(Cl)[nH]2)c1 | 88.9% (inactive)
12 | COc1cc(NC(=O)Nc2cccc(-c3cc(=O)c4c(OC)c(OC)c(OC)cc4o3)c2)cc(OC)c1OC | 45% (inactive)
13 | COc1ccc(-c2nn(-c3ccccc3)cc2/C=C/C(=O)c2ccc(NC(=O)CCCCCCC(=O)NO)cc2)cc1 | 116% (inactive)
14 | CN1CCN(Cc2ccc(NC(=O)c3cncc(C#Cc4cnc5ccc(O[C@@H]6CCOC6)nn45)c3)cc2C(F)(F)F)CC1 | -48.8% (active)
15 | NS(=O)(=O)c1ccc(-n2cc(CC=O)nn2)cc1 | 105% (inactive)
16 | N#Cc1c(-c2cccs2)c(C#N)c(=O)n(Cc2nc3ccccc3[nH]2)c1N | 108% (inactive)
17 | CCOC(=O)/C(F)=C/C1CC1C1CCCCC1 (stereo not given) | 98.7% (inactive)
18 | N#Cc1c(NC(=O)c2ccccc2C(F)(F)F)sc2c1CCC(=O)C2 | 3.87% (active)
19 | CN(c1ccc(F)cc1)S(=O)(=O)c1ccc(-c2cnc(C3CC3)o2)cc1 | -15.8% (active)
20 | O=C1C(SCc2ccccc2)=C(Cl)CN1c1ccccc1 | 72.6% (inactive)

Row | SMILES | growth
21 | CS(=O)(=O)Nc1cc(-c2ccc3ncc(C#N)c(N[C@H](CO)c4ccccc4)c3c2)cnc1Cl | 25% (inactive)
22 | CS(=O)(=O)c1ccc(/C(=N/N=C(N)N)c2ccc(Cl)cc2)cc1 | 80% (inactive)
23 | Nc1ncc(-c2ccc3ncnc(N4CCc5cc(F)c(F)cc54)c3c2)cn1 | 37.1% (inactive)
24 | C#Cc1cc(OC)c(C(=O)Nc2ccc(F)cc2C(=O)Nc2cccc(S(=O)(=O)C(F)(F)F)c2)cn1 | -51.6% (active)
25 | CCCCSc1nnc(-c2ccc(-c3ccc(Cl)cc3)nc2C)o1 | 91.9% (inactive)
26 | COc1cc(-c2nn(C(C)(C)C)cc2-c2ccnc(NCCCNS(=O)(=O)c3cccc(F)c3)n2)ccc1Cl | 81.9% (inactive)
27 | Cc1cccc2sc(/N=C(\N)C(Cl)(Cl)Cl)nc12 | 103% (inactive)
28 | Cc1ccccc1Nc1nc(SC(C)C)nc(-c2ccccc2)c1C#N | 94.1% (inactive)
29 | Cc1ccc(CSC2=C(Cl)CN(c3ccc(Cl)cc3)C2=O)cc1 | 110% (inactive)
30 | C/C(=N\NC(=O)/C=C/CC(=O)O)c1nnn(-c2ccc([N+](=O)[O-])cc2)c1C | 98% (inactive)
31 | CNC(=O)c1cc(Oc2ccc3nc(NC(=O)c4cccc(C(F)(F)F)c4)sc3c2)ccn1 | 143% (inactive)
32 | CCN(CC)c1cn(-c2ccc(S(N)(=O)=O)cc2)nn1 | 105% (inactive)
33 | NC(=S)N/N=C(/C=C/c1cn(-c2ccccc2)nc1-c1ccc(Cl)cc1)c1cc2ccccc2oc1=O | 43.9% (inactive)
34 | Cc1ccc2c(n1)C(=O)C(Cl)=C(Nc1cccc(C(=O)OC(C)(C)C)c1)C2=O | 16.7% (inactive)
35 | O=C(Nc1nonc1-c1ccccc1)c1ccc(C(F)(F)F)cc1 | 79.1% (inactive)
36 | Clc1cccc(/C=N/Nc2nc(N/N=C/c3cccc(Cl)c3)nc(N3CCCCC3)n2)c1 | 97% (inactive)
37 | O=C(CSc1cc[n+](CCCCO)c2ccccc12)n1ccc2ccccc21 | 106% (inactive)
38 | O=C1[C@H]2Cc3c([nH]c4ccccc34)[C@@H](c3ccc(Cl)cc3)N2C(=O)CN1C1CCN(Cc2ccccc2)CC1 | 12.9% (inactive)
39 | N#Cc1ccc(/C=N/NC(=O)c2[nH]c3ccc(Br)cc3c2-c2ccccc2)s1 | -40% (active)
40 | Cc1cc(C(NC(=O)CCCCCNc2cccc3c2C(=O)N(C2CCC(=O)NC2=O)C3=O)c2cccnc2)c(O)c2ncccc12 (stereo not given) | -31% (active)
